Reference: PubChem BioAssay (EPA / NIEHS)
The source made the active and inactive calls. The calls were made as follows: active = hit-call score of the fitted dose curve at least 0.9, where 1 is the maximum; inactive = score below 0.9.

Key:
[1] = IUF_NPC1a_proliferation_area_72hr: Leibniz Research Institute for Environmental Medicine (IUF) 72-hour Neural Progenitor Cell Proliferation Area Assay (NPC1a) (AID 2284208)
Summary of the method: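 Proliferation is scored as sphere area gain in primary human fetal neural progenitors treated for 72 h in EGF/FGF-containing medium. Viability, LDH and BrdU readouts come from the same wells.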

[2] = IUF_NPC1_viability_72hr: Viability Assessment at 72 hours in the Leibniz Research Institute for Environmental Medicine (IUF) Neural Progenitor Cell Proliferation Assay (NPC1) (AID 2284209)
Experimental: IUF_NPC1 is a cell-based, multiplexed assay that uses hNPC, a human primary neural progenitor cells, with measurements taken at 72 hours after chemical dosing in a 96-well plate. Human neural progenitor cells (hNPC) are generated from human fetal brain cortex at gestational week (GW) 16-19. Grown in suspension culture and under proliferative conditions (proliferation media and growth factors), these cells represent neural progenitor cell proliferation. In the NPC1 assay, hNPC's are exposed to the test compound for 72h. Cell proliferation is assessed as an increase in sphere area using automated phase contrast imaging and as incorporation of Bromodeoxyuridine (BrdU) during DNA synthesis using a luminescence-based cell proliferation ELISA. In parallel, the cell viability is assessed using an alamar blue viability assay and the cytotoxicity using a lactate dehydrogenase dependent membrane integrity assay.IUF_NPC1_viability_72hr is one of 4 assay components measured from the IUF_NPC1 assay. It is designed to measure cell viability assessed as mitochondria-dependent reduction of resazurin to resorufin using the alamar blue cell viability assay. Viability is measured as a fluorescence signal (relative fluorescence unit) in a multiplate reader. […]

[3] = CCTE_Mundy_HCI_Cortical_Synap_Neur_Matur_NeuriteSpotCountPerNeuriteLength: CCTE's Synaptogenesis and Neurite Maturation Assay in rat cortical cells for Neurite Spot Count per Neurite Length, Mundy Lab (AID 2284210)
Summary of the method: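 Primary rat cortical neurons, compound exposure DIV 7–12, 288.33 h endpoint. Hoechst, anti-MAP2 and anti-synaptophysin labelling; neurite-associated puncta per neurite length scored by automated imaging relative to DMSO controls.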

[4] = CCTE_Mundy_HCI_Cortical_Synap_Neur_Matur_BPCount: CCTE's Synaptogenesis and Neurite Maturation Assay in rat cortical cells for Branch Point Count, Mundy Lab (AID 2284211)
Summary of the method: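 Branch point number is quantified by automated imaging of fluorescently labelled neurites and synapses in rat primary cortical neurons exposed from DIV 7 to DIV 12. Activity is analysed relative to DMSO negative control.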

[5] = CCTE_Mundy_HCI_Cortical_NOG_NeuriteCount: CCTE's Neurite Outgrowth Assay in rat cortical cells for Neurite Count, Mundy Lab (AID 2284212);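 also: cells fixed about two days after chemical exposure began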
Summary of the method: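 Neurite number per cell from high-content imaging of betaIII-tubulin immunostaining, with Hoechst nuclear counterstain.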

[6] = CCTE_Mundy_HCI_Cortical_NOG_NeuriteLength: CCTE's Neurite Outgrowth Assay in rat cortical cells for Neurite Length, Mundy Lab (AID 2284213)
Summary of the method: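 Neurite length was read by high-content imaging of βIII-tubulin-labelled neurites in rat primary cortical cultures. Activity was fitted relative to DMSO.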

[7] = CCTE_Mundy_HCI_Cortical_Synap_Neur_Matur_NeuriteLength: CCTE's Synaptogenesis and Neurite Maturation Assay in rat cortical cells for Neurite Length, Mundy Lab (AID 2284214)
Summary of the method: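 Neurite length in rat primary cortical cultures is imaged after MAP2, synaptophysin and Hoechst staining. Dosing starts DIV 7, ending DIV 12; DMSO serves as negative control and baseline.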

[8] = CCTE_Mundy_HCI_Cortical_Synap_Neur_Matur_NeuriteSpotCountPerNeuron: CCTE's Synaptogenesis and Neurite Maturation Assay in rat cortical cells for Neurite Spot Count per Neuron Count, Mundy Lab (AID 2284215)
Summary of the method: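 Synapse density is scored as synaptophysin spots along neurites per neuron in fixed rat cortical neurons, measured at DIV 12 after chemical dosing at DIV 7. DMSO is the negative control and activity baseline.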

[9] = CCTE_Mundy_HCI_Cortical_Synap_Neur_Matur_SynapseCount: CCTE's Synaptogenesis and Neurite Maturation Assay in rat cortical cells for Synapse Count, Mundy Lab (AID 2284218)
Summary of the method: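 Synapse count per neuron is measured in rat cortical neurons exposed to chemicals between DIV 7 and DIV 12, with glial growth arrested by AraC at DIV 5. Synaptophysin and MAP2 staining is imaged automatically; activity is fitted relative to DMSO.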

[10] = TAMU_PeakParms_SingleDonor1434_Chronotropy: Texas A&M University (TAMU) 1.5-hr Human Induced Pluripotent Stem Cell (iPSC)-derived Cardiomyocytes Calcium (Ca+2) Flux Assay for Cardiotoxicity: Chronotropy (changes in peak frequency) (AID 2284217); settings: actives raise or lower the signal
Summary of the method: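 iPSC-derived cardiomyocytes (single donor 1434) dosed at 0.2, 1, 10 and 100 uM in 0.5% DMSO for 1.5 h at 37C; Ca2+ dye fluorescence gave average beat frequency. Zero-beat points removed; bidirectional fit versus DMSO, POD as EC05.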

Measured: outcome

CC(CCl)OP(=O)(OC(C)CCl)OC(C)CCl (configuration not stated)
inactive: [1] | [2] | [3] | [4] | [5] | [6] | [7] | [8] | [9]

OC[C@@H](O)[C@@H](O)[C@H](O)[C@@H](O)CO
inactive: [1] | [2] | [3] | [6] | [7] | [8] | [10] | [9]
